What is called AC50 is the midpoint of the concentration-response curve, whichever way the signal moves.

Data on 4 molecules can be found in PubChem BioAssay (EPA / NIEHS).

A short description of experiment [1]: ATG_NF_kB_CIS: Attagene CIS-FACTORIAL HepG2 Assay for human Nuclear Factor Kappa B (NF-kB) (AID 2282991). The conditions noted are these: HepG2 Attagene cis-factorial NF-kB reporter mRNA; actives raise or lower the signal. The gist of the method: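 HepG2 cells transiently transfected with multiplexed cis-element reporter units measuring endogenous transcription factor activity; reporter mRNA read 24 h after dosing by RT-PCR, fluorescent labelling, HpaI digestion and capillary electrophoresis. Bidirectional fit against DMSO baseline.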

Experiment [2] is described as follows: ATG_NRF2_ARE_CIS: Attagene CIS-FACTORIAL HepG2 Assay for human Nuclear Factor Erythroid 2 Related Factor 2 (NFR2) response to Antioxidant Response Elements (ARE) (AID 2282992). As to conditions: HepG2 Attagene ARE/NRF2 reporter, transcription factor activity; actives raise or lower the signal. The gist of the method:
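Cis-factorial assay: transfected HepG2 reporter library, 24 h dosing, mRNA readout via RT-PCR/CE; DMSO-referenced bidirectional analysis.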

Experiment [3] in a line: ATG_Oct_MLP_CIS: Attagene CIS-FACTORIAL HepG2 Assay for human Octamer-Binding Transcription Factor (Oct) (AID 2282993). The conditions noted are these: HepG2 Attagene cis-factorial Oct reporter, mRNA; actives raise or lower the signal. The gist of the method: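 Cells of the HepG2 line express promoter-controlled reporter sequences whose mRNA levels, after 24 h treatment, are measured by RT-PCR and capillary electrophoresis. Increases and decreases are scored relative to DMSO.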

Experiment [4] is described as follows: BSK_3C_TissueFactor: BioMAP Diversity Plus: 3C Assay for Tissue Factor Biomarker Activity (AID 2282997). As to conditions: BioMAP 3C HUVEC, tissue factor biomarker readout; actives raise or lower the signal. In short, it runs like this: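 HUVEC were treated 24 h, then surface tissue factor measured by ELISA and fitted bidirectionally against DMSO. Parallel SRB total-protein staining assessed overt cytotoxicity at the same time point.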

Experiment [5] in a line: BSK_3C_uPAR: BioMAP Diversity Plus: 3C Assay for Urokinase-type plasminogen activator receptor (uPAR) Biomarker Activity (AID 2282998). The conditions noted are these: BioMAP 3C HUVEC, uPAR biomarker ELISA; actives raise or lower the signal. The gist of the method: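 Endothelial primary cells of human umbilical vein origin received test chemical; 24 h later uPAR was assayed by ELISA. Fitting was bidirectional, DMSO as negative control.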
For orientation: An ELISA detects its analyte on a solid surface through an enzyme-linked reagent.

Experiment [6] in a line: BSK_3C_VCAM1: BioMAP Diversity Plus: 3C Assay for Vascular cell adhesion molecule 1 (VCAM1) Biomarker Activity (AID 2282999). As to conditions: BioMAP 3C HUVEC, VCAM1 ELISA, cytokine-stimulated; actives raise or lower the signal. The gist of the method: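 Endothelial cells from human umbilical vein are treated with test chemical. At 24 h, VCAM-1 is measured by ELISA, and responses in either direction are fitted relative to DMSO.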

Experiment [7] can be described thus: BSK_4H_Eotaxin3: BioMAP Diversity Plus: 4H Assay for Eotaxin 3 Biomarker Activity (AID 2283000).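 For outcome: CCL26 protein level quantified by ELISA in parallel with SRB cytotoxicity check.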 The conditions noted are these: primary human endothelial cells (HUVEC); actives raise or lower the signal. In short, it runs like this: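 Eotaxin-3 (CCL26) levels were measured by ELISA in HUVEC primary cultures 24 h post-dosing. Gain or loss of signal was fitted in both directions, with DMSO serving as baseline and negative control.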

The target in experiment [8] is human Peroxisome Proliferator-activated Receptor alpha (PPARa), PPARA (gene 5465) (UniProt Q07869). In words: ATG_PPARa_TRANS: Attagene TRANS-FACTORIAL HepG2 Assay for human Peroxisome Proliferator-activated Receptor alpha (PPARa) (AID 2283001; active = hit-call score of the fitted dose curve at least 0.9, where 1 is the maximum;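 for AC50: potency for gain of reporter signal over DMSO so agonist or activator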). The gist of the method:
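Read-out is fluorescence of reporter cDNA fragments resolved by capillary electrophoresis after RT-PCR. Human HepG2 liver cells carried transfected PPARa-Gal4 chimera and GAL4-UAS reporter units, treated 24 h; activity scored as increase over DMSO.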

The target in experiment [9] is human Peroxisome Proliferator-activated Receptor delta (PPARd), PPARD (gene 5467) (UniProt Q03181). As to the kind of experiment: ATG_PPARd_TRANS: Attagene TRANS-FACTORIAL HepG2 Assay for human Peroxisome Proliferator-activated Receptor delta (PPARd) (AID 2283002; active = hit-call score of the fitted dose curve at least 0.9, where 1 is the maximum). The gist of the method: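 Transient HepG2 transfection (multiple GAL4-UAS RTUs, chimeric receptor-Gal4); 24 h dosing; total RNA → oligo(dT) RT → PCR → 6-FAM primer extension → HpaI cut → CE. Positive direction vs DMSO.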

Read-out in experiment [10]: Intercellular Adhesion Molecule 1 (ICAM1), ICAM1 (gene 3383)
In words: BSK_3C_ICAM1: BioMAP Diversity Plus: 3C Assay for Intercellular Adhesion Molecule 1 (ICAM1) Biomarker Activity (AID 2283003). As to conditions: primary human endothelial cells (HUVEC); actives raise or lower the signal. The gist of the method:
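ICAM-1 levels measured by ELISA after HUVEC cultures in the 3C system had been dosed for 24 h. Gain or loss of signal relative to DMSO was fitted in both directions.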

The target of experiment [11] is human Retinoic Acid Receptor beta (RARb), RARB (gene 5915) (UniProt P10826). In words: ATG_RARb_TRANS: Attagene TRANS-FACTORIAL HepG2 Assay for human Retinoic Acid Receptor beta (AID 2283004; active = hit-call score of the fitted dose curve at least 0.9, where 1 is the maximum). The gist of the method: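 HepG2 cells were transiently transfected with GAL4-UAS reporter units that report activity of exogenous chimeric NR-Gal4 proteins, then exposed to compound for 24 h. Reporter mRNA was quantified by RT-PCR with capillary electrophoresis fluorescence, as gain of signal over DMSO.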

Experiment [12] concerns the target Retinoic acid receptor alpha (Homo sapiens) (UniProt P10276). As to the kind of experiment: ATG_RARa_TRANS: Attagene TRANS-FACTORIAL HepG2 Assay for human Retinoic Acid Receptor alpha (RARa) (AID 2283005; active = hit-call score of the fitted dose curve at least 0.9, where 1 is the maximum). In short, it runs like this:
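Reporter transcripts, measured by RT-PCR with fluorescent labeling and capillary electrophoresis after 24 h dosing, reflect activity of an exogenous human RARa–GAL4 fusion in transiently transfected HepG2. Fitted for increase relative to DMSO.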

Experiment [13] is described as follows: BSK_3C_Proliferation: Cell Proliferation Assessment in the BioMAP Diversity Plus: 3C Assay (AID 2283006).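 For AC50: potency may reflect either rise or fall in cell number versus DMSO.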 As to conditions: primary human endothelial cells (HUVEC). The gist of the method: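 Read-out is total protein by SRB absorbance at 560 nm, taken as a proxy for relative cell number. Primary human umbilical vein endothelium cultured below confluence was dosed for 48 h, TCA-fixed and SRB-stained; curves were fitted bidirectionally versus DMSO.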

In experiment [14] the target is Peroxisome proliferator-activated receptor gamma (Homo sapiens) (UniProt P37231). In words: ATG_PPARg_TRANS: Attagene TRANS-FACTORIAL HepG2 Assay for human Peroxisome Proliferator-activated Receptor-gamma (PPARg) (AID 2283007; active = hit-call score of the fitted dose curve at least 0.9, where 1 is the maximum). In short, it runs like this: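 HepG2 cells transiently transfected with multiplexed GAL4-UAS reporter units and exogenous chimeric NR-Gal4 proteins; reporter mRNA quantified after 24 h compound exposure by RT-PCR, fluorescent labelling, HpaI digestion and capillary electrophoresis; gain-of-signal fitted versus DMSO baseline.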

For experiment [15], the target named is Nuclear receptor subfamily 1 group I member 2 (Homo sapiens) (UniProt O75469). In words: ATG_PXR_TRANS: Attagene TRANS-FACTORIAL HepG2 Assay for human Pregnane X Receptor (PXR) (AID 2283008; active = hit-call score of the fitted dose curve at least 0.9, where 1 is the maximum). The gist of the method:
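Fluorescence intensity of FAM-labelled, HpaI-digested reporter amplicons, separated by capillary electrophoresis, quantifies induction. HepG2 cells with PXR-Gal4 trans-reporter system were exposed 24 h; DMSO defines baseline.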

Experiment [16] deals with human Retinoic Acid Receptor gamma (RARg), RARG (gene 5916) (UniProt P13631). As to the kind of experiment: ATG_RARg_TRANS: Attagene TRANS-FACTORIAL HepG2 Assay for human Retinoic Acid Receptor gamma (RARg) (AID 2283009; active = hit-call score of the fitted dose curve at least 0.9, where 1 is the maximum). In short, it runs like this:
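Transient transfection of HepG2 with multi-reporter constructs, then 24 h chemical treatment. Total RNA isolated, reverse-transcribed, PCR-amplified, fluorescently labelled and resolved by capillary electrophoresis; activity scored as mRNA induction versus DMSO.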

Experiment [17] has as its target human RAR-related Orphan Receptor beta (RORb), RORB (gene 6096) (UniProt Q92753). In words: ATG_RORb_TRANS: Attagene TRANS-FACTORIAL HepG2 Assay for human RAR-related Orphan Receptor beta (RORb) (AID 2283010; active = hit-call score of the fitted dose curve at least 0.9, where 1 is the maximum). In short, it runs like this: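 Readout is reporter-gene mRNA induction, detected as fluorescence after RT-PCR and capillary electrophoresis, fitted for gain of signal against DMSO controls. Transiently transfected HepG2 liver cells carrying GAL4-UAS reporter constructs were treated for 24 hours.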

In experiment [18] the target is Retinoic acid receptor RXR-alpha (Homo sapiens) (UniProt P19793). As to the kind of experiment: ATG_RXRa_TRANS: Attagene TRANS-FACTORIAL HepG2 Assay for human Retinoid X Receptor alpha (RXRa) (AID 2283012; active = hit-call score of the fitted dose curve at least 0.9, where 1 is the maximum). In short, it runs like this: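 Transient transfection of human HepG2 with multiple GAL4-UAS reporter constructs; 24 h compound exposure; total RNA isolated, reverse-transcribed, PCR-amplified, 6-FAM labelled, HpaI-cut, resolved by capillary electrophoresis. Positive-direction fit versus DMSO.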

Experiment [19] addresses Cellular tumor antigen p53 (Homo sapiens) (UniProt P04637). In words: ATG_p53_CIS: Attagene CIS-FACTORIAL HepG2 Assay for human p53 Transcription Factor (AID 2282994). The conditions noted are these: HepG2 p53 cis-element reporter, Attagene mRNA; actives raise or lower the signal. In short, it runs like this:
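Using HepG2 hepatoma cells carrying cis-acting multiplexed reporters, mRNA induction is detected after a 24 h exposure. Gain- and loss-of-signal responses are fitted relative to DMSO-treated cells.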

Experiment [20] deals with human RAR-related Orphan Receptor gamma (RORg), RORC (gene 6097) (UniProt P51449). In words: ATG_RORg_TRANS: Attagene TRANS-FACTORIAL HepG2 Assay for human RAR-related Orphan Receptor gamma (RORg) (AID 2283011; active = hit-call score of the fitted dose curve at least 0.9, where 1 is the maximum). The gist of the method:
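HepG2 cells transiently transfected with GAL4-UAS reporter units and chimeric RORg-Gal4 construct; after 24 h chemical exposure, reporter mRNA measured by RT-PCR with fluorescent capillary electrophoresis, gain of signal fitted against DMSO.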

Inconclusive results are not listed. Some structures have more than one record in an assay (separate samples or runs), and their calls can disagree. The source made the active and inactive calls. Rule for the calls, unless noted: active = hit-call score of the fitted dose curve at least 0.9, where 1 is the maximum; inactive = score below 0.9.

Sequence of Peroxisome proliferator-activated receptor gamma (Homo sapiens) (P37231 whole entry, looked up, the tested form may be a part): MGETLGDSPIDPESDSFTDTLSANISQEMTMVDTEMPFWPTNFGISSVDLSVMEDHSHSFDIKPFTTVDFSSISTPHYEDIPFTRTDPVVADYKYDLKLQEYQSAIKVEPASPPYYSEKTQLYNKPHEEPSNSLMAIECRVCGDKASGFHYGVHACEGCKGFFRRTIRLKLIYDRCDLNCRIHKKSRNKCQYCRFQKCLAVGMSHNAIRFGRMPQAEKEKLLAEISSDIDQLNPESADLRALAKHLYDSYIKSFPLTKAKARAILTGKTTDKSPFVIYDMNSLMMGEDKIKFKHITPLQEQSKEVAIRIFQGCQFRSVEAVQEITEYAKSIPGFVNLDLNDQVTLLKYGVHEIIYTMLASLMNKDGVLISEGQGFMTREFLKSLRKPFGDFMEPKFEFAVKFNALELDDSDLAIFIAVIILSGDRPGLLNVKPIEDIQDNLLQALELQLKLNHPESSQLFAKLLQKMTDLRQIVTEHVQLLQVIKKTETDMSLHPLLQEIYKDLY
Sequence of Retinoic acid receptor RXR-alpha (Homo sapiens) (P19793 whole entry, looked up, the tested form may be a part): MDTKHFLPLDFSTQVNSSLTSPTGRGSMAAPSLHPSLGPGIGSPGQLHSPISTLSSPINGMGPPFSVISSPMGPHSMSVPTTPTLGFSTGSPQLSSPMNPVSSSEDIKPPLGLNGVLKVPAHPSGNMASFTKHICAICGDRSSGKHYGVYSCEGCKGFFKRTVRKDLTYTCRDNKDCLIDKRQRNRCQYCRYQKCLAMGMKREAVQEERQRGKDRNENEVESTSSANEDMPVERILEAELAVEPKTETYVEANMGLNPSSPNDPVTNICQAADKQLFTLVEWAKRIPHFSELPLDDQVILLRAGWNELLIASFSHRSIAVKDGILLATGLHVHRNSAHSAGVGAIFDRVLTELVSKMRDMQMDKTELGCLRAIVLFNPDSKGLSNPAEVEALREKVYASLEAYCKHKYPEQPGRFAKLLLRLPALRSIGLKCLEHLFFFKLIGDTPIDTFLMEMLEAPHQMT
Sequence of Nuclear receptor subfamily 1 group I member 2 (Homo sapiens) (O75469 whole entry, looked up, the tested form may be a part): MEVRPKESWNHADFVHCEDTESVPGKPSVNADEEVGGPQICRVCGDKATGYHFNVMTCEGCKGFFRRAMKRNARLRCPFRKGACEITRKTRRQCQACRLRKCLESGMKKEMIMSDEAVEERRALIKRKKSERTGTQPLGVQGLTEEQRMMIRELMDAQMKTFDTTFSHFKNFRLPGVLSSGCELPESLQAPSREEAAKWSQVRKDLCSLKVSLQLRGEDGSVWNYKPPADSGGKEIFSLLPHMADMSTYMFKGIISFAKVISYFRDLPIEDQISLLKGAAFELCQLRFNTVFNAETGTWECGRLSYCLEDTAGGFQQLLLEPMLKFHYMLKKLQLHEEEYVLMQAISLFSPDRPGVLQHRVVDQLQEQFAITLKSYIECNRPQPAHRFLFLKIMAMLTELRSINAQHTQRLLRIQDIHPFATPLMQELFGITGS
Sequence of human Peroxisome Proliferator-activated Receptor alpha (PPARa), PPARA (gene 5465) (Q07869 whole entry, looked up, the tested form may be a part): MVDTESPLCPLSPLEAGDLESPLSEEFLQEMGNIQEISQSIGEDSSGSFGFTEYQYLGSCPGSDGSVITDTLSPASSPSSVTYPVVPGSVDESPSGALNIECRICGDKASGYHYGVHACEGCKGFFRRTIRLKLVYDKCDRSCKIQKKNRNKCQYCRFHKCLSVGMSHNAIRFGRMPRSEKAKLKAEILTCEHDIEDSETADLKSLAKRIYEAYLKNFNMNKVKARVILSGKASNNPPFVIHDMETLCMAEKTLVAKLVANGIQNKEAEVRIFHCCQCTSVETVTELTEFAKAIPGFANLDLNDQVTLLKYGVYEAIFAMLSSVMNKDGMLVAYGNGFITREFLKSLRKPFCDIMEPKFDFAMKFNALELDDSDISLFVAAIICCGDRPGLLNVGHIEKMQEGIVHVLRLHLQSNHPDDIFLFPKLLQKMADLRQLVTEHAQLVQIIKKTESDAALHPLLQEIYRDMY
Sequence of human Peroxisome Proliferator-activated Receptor delta (PPARd), PPARD (gene 5467) (Q03181 whole entry, looked up, the tested form may be a part): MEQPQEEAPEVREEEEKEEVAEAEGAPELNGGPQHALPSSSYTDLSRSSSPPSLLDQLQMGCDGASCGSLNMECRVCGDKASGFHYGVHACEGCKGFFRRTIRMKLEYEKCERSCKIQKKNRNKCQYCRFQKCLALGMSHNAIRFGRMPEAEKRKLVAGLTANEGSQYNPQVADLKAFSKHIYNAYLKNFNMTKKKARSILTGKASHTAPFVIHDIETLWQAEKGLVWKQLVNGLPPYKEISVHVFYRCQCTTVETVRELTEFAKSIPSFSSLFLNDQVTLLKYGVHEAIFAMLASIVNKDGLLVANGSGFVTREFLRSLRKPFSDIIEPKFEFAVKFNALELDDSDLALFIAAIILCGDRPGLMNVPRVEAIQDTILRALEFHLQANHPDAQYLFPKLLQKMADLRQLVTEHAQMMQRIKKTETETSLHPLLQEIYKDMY
Sequence of Cellular tumor antigen p53 (Homo sapiens) (P04637 whole entry, looked up): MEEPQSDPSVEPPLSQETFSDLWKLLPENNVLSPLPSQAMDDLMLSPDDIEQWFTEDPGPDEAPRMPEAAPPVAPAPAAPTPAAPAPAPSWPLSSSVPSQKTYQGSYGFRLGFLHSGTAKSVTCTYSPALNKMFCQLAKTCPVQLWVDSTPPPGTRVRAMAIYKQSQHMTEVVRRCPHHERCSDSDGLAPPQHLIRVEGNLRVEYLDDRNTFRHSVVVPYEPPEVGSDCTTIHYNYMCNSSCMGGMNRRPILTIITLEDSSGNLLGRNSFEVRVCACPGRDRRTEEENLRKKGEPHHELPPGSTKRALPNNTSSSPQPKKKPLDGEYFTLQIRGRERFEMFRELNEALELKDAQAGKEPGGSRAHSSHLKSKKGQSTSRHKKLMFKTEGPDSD
Sequence of human Retinoic Acid Receptor gamma (RARg), RARG (gene 5916) (P13631 whole entry, looked up): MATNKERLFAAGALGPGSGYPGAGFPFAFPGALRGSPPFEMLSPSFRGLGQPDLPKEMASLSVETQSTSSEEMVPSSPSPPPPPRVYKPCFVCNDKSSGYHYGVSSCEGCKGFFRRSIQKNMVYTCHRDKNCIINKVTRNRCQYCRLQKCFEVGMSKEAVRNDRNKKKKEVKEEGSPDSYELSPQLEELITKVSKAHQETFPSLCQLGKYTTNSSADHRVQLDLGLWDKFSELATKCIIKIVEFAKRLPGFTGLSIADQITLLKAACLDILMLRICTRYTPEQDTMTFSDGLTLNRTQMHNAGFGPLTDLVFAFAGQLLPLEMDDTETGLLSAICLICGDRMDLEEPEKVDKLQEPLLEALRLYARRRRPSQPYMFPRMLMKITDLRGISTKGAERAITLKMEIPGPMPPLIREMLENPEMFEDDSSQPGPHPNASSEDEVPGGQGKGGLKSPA
Sequence of Retinoic acid receptor alpha (Homo sapiens) (P10276 whole entry, looked up, the tested form may be a part): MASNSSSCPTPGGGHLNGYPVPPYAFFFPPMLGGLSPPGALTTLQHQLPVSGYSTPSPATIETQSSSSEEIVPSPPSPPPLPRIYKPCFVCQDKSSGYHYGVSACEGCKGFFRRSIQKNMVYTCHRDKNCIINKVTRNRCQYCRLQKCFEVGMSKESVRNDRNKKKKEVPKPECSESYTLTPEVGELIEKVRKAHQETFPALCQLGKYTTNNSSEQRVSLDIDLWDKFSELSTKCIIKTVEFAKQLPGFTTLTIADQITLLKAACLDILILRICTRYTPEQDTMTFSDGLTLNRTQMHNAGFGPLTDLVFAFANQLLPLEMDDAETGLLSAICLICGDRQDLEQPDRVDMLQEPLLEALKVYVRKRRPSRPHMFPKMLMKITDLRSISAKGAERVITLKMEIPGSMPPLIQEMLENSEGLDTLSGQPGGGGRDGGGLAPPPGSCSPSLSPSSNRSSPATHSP
Sequence of human RAR-related Orphan Receptor gamma (RORg), RORC (gene 6097) (P51449 whole entry, looked up, the tested form may be a part): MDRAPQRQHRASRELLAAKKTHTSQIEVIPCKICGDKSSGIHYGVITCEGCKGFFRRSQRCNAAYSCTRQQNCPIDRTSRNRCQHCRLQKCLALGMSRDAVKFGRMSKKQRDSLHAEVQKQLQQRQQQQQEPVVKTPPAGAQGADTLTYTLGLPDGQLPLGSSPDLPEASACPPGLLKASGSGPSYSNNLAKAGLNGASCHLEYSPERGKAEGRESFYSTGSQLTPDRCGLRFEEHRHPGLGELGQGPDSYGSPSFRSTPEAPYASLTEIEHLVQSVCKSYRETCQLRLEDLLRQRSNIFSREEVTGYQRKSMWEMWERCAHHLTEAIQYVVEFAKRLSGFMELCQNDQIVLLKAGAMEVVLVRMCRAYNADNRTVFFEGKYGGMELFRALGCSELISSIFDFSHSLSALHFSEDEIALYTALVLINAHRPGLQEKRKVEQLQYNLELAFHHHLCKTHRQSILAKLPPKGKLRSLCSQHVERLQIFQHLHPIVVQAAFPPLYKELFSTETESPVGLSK
Sequence of human RAR-related Orphan Receptor beta (RORb), RORB (gene 6096) (Q92753 whole entry, looked up, the tested form may be a part): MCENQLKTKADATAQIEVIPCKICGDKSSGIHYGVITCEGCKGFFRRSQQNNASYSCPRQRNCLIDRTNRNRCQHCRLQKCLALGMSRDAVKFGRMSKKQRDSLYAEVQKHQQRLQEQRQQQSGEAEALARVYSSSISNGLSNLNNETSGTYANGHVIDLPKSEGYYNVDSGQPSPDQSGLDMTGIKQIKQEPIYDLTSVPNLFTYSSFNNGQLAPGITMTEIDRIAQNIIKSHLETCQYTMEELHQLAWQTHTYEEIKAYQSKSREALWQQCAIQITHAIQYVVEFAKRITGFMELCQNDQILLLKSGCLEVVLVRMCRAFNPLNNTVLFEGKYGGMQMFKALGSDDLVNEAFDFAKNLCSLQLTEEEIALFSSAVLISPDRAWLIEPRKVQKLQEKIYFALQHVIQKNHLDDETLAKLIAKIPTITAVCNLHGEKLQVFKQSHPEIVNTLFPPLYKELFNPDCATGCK

On to `Oc1c(Br)cc(Br)cc1Br`, for which the molecule was called inactive in [1], in experiment [4], in experiment [7], in [9], in experiment [10] and in experiment [11]. Moreover, the molecule was called inactive in [12], in [16], in experiment [17] and in experiment [18]. Besides, the AC50 in [2] is 26.9 µM (active); in experiment [3], 57.1 µM (active); in experiment [5], 30.1 µM (active); in [6], 31.4 µM (active); in [8], 13.3 µM (active); in [13], 27.4 µM (active). In addition, the AC50 is 11.9 µM (active) in experiment [14] and 7.95 µM (active) in experiment [15].

Consider `CCCCOC(=O)COC(=O)c1ccccc1C(=O)OCCCC`, for which the molecule was classed as inactive in [2], in [3], in experiment [19], in [4], in [5] and in experiment [6]. Further, the outcome in experiment [7], in experiment [8], in [9], in experiment [10], in experiment [13] and in experiment [20] was inactive. For the same molecule, the concentration at half-maximal activity (AC50) in experiment [13] was 26.1 µM (active); in [14], 51.4 µM (active); in experiment [15], 27.4 µM (active).

`Cc1c([N+](=O)[O-])c(C)c([N+](=O)[O-])c(C(C)(C)C)c1[N+](=O)[O-]`: the molecule was classed as inactive in [2], in [3], in experiment [19], in experiment [4], in experiment [12] and in experiment [14]. Besides, the result in experiment [16] was inactive. Besides, the AC50 in experiment [5] is 20 µM (active); in experiment [6] it was 20 µM (active); in experiment [7], 28.2 µM (active); in experiment [10], 20 µM (active); in [13], 26.8 µM (active); in experiment [15], 2.05 µM (active). Also, in [18], the AC50 was 9.15 µM (active).

For `OCCN(CCO)CCO`, the result in experiment [1], in [3], in experiment [4], in [5], in [6] and in experiment [7] was inactive. For the same molecule, the outcome in experiment [8], in experiment [10], in [13] and in experiment [18] was inactive.
